compound: C#CCNC(=O)CCSSCCC(=O)NCCc1ccc(C=O)c(C=O)c1; assay: lysine labeling ratio R10:1 (500 µM / 50 µM probe), SILAC-ABPP in living cells; higher = lower intrinsic lysine reactivity toward the probe, active = 2 or less; details: HeLa; probe concentrations 500 vs 50 µM
Summary of the method: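 With forward and reverse label swaps, light and heavy SILAC HeLa cells, alive and in PBS at room temperature, were exposed to either 500 µM or 50 µM of an alkyne-tagged lysine probe bearing a disulfide link. After mixing, lysates were clicked to biotin-azide, cut with trypsin, pulled down on neutravidin, freed with DTT, alkylated and analysed on a TIMS-TOF Pro by LC-MS/MS. The per-lysine value R is the median over forward and reverse replicates of the filtered median high-probe/low-probe MS1 peptide ratio. It is capped at 20.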

UniProt P38646, sequence (P38646 whole entry): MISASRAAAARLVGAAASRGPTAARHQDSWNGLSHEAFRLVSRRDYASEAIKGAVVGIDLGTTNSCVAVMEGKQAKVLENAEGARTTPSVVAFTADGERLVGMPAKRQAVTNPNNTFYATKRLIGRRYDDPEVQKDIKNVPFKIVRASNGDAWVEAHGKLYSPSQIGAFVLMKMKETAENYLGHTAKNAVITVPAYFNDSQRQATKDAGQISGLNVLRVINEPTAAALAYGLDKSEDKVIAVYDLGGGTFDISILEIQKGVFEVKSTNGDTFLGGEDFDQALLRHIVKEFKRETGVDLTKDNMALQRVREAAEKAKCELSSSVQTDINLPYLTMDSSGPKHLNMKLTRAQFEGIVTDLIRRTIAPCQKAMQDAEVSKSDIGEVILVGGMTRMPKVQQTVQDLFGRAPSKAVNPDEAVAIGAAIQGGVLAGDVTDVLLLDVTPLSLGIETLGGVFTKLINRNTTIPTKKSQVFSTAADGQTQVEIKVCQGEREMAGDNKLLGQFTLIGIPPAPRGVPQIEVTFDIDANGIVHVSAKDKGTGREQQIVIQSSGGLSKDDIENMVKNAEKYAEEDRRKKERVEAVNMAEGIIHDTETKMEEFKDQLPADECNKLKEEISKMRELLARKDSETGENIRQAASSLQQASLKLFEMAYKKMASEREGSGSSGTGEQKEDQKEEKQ
UniProt Q13813, sequence (Q13813 whole entry): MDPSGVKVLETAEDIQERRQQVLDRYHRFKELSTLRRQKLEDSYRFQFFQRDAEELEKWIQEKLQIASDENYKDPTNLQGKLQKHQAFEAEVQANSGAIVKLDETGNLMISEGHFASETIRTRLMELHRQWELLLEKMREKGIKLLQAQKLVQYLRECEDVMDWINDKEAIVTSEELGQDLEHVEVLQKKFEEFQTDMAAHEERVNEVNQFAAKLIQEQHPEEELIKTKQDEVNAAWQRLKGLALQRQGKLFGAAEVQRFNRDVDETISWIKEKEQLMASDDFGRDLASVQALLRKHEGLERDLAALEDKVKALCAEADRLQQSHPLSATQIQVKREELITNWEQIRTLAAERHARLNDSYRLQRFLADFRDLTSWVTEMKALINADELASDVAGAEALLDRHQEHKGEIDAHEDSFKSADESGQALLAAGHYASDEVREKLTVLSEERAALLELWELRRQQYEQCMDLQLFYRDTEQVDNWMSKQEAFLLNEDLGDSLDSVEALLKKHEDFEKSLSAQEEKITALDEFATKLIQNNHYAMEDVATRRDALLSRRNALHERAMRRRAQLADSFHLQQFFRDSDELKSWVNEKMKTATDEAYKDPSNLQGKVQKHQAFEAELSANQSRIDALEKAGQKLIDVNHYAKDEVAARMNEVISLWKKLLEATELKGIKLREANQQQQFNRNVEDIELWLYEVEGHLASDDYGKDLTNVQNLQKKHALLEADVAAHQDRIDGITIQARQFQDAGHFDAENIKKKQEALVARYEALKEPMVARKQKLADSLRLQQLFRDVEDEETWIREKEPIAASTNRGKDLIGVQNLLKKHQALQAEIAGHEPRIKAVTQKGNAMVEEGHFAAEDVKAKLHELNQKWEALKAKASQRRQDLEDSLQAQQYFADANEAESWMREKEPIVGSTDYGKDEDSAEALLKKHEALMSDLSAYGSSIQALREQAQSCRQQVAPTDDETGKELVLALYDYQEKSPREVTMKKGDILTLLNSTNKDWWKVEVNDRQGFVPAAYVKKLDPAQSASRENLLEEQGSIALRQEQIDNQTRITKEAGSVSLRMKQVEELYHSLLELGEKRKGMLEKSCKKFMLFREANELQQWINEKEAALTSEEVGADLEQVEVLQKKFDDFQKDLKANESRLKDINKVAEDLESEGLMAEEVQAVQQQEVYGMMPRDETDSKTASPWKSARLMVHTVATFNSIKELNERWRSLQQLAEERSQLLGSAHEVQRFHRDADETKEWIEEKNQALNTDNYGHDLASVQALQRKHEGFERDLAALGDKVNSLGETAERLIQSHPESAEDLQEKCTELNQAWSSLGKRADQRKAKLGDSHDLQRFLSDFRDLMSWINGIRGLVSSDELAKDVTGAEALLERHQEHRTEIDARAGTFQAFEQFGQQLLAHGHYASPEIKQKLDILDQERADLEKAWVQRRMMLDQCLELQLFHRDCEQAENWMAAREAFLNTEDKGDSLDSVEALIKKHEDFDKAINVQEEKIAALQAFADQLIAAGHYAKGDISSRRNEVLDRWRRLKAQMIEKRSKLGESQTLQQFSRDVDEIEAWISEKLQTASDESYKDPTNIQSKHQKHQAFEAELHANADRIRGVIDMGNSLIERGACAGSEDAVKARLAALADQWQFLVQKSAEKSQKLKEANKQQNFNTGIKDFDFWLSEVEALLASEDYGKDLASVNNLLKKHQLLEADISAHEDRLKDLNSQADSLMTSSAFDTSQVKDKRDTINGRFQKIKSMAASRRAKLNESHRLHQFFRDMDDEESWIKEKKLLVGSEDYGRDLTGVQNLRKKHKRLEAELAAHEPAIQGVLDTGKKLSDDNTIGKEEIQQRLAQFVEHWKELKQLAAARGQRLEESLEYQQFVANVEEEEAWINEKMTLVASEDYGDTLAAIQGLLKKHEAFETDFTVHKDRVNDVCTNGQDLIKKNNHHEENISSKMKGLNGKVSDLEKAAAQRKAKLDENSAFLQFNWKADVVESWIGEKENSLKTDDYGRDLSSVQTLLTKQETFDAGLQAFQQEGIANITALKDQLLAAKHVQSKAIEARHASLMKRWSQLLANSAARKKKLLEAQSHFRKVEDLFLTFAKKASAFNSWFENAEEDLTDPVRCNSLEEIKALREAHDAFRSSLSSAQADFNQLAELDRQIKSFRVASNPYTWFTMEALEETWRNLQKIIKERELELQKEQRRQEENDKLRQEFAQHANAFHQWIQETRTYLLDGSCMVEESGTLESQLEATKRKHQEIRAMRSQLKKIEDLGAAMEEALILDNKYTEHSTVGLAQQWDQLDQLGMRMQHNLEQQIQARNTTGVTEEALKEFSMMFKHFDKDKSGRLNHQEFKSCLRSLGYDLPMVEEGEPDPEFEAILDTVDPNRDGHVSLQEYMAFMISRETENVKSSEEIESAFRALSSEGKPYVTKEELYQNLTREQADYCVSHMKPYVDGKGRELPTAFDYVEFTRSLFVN
UniProt Q9H910, sequence (Q9H910 whole entry): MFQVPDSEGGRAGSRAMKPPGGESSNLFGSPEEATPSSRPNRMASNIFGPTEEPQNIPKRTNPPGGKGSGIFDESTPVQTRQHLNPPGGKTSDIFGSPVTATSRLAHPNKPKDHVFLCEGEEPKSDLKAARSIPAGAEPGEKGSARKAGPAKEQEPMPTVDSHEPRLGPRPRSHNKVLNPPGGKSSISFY
UniProt Q14574, sequence (Q14574 whole entry): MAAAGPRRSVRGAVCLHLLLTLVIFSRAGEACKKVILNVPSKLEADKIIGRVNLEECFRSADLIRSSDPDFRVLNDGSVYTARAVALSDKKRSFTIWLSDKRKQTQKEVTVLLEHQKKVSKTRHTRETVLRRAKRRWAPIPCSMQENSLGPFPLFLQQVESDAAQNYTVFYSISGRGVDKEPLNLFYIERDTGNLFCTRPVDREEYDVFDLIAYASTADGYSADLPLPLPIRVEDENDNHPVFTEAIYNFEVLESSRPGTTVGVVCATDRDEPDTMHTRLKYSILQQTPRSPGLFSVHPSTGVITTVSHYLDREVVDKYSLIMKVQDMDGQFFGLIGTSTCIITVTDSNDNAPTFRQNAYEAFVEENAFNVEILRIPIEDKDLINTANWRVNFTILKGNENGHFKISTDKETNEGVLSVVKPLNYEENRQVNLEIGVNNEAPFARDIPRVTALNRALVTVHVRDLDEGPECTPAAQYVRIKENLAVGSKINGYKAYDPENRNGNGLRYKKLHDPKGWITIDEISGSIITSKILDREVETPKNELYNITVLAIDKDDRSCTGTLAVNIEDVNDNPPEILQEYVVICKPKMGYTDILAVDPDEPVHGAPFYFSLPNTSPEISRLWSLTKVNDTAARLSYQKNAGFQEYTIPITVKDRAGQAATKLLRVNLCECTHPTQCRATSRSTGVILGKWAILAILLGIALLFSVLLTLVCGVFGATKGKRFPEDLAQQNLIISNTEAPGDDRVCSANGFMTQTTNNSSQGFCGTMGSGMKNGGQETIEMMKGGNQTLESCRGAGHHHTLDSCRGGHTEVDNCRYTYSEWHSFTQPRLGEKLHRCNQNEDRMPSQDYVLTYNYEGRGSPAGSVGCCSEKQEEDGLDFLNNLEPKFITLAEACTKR
UniProt P05787, sequence (P05787 whole entry): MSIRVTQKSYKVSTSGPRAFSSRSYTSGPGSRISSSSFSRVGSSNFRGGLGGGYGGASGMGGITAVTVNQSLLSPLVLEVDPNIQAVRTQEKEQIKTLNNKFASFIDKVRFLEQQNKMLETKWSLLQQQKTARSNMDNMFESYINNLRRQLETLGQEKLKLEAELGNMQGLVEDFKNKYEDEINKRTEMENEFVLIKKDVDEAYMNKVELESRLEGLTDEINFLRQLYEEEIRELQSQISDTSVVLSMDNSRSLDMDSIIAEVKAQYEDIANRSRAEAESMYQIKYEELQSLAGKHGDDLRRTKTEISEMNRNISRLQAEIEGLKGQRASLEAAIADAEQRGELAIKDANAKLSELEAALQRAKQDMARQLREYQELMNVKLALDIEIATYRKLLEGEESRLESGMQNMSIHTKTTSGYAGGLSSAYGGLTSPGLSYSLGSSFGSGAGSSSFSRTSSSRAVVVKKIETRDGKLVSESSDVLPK
UniProt P32119, sequence (P32119 whole entry): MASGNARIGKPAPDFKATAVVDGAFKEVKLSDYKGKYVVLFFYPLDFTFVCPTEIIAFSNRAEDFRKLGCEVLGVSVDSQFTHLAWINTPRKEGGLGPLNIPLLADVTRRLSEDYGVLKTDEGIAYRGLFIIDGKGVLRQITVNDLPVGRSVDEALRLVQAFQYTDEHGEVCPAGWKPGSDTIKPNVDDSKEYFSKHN

| Target | lysine labeling ratio R10:1 |
| --- | --- |
| UniProt P60866 (lysine site: K67) | 2 (inactive) |
| SMC2 (lysine site: K963) (UniProt O95347) | 2.26 (inactive) |
| MET (lysine site: K380) (UniProt P08581) | 1.21 (active) |
| HSPA9 (lysine site: K143) (UniProt P38646) | 2.54 (inactive) |
| UniProt Q14574 (lysine site: K180) | 1.97 (active) |
| UniProt P05787 (lysine site: K295) | 11.9 (inactive) |
| JPT2 (lysine site: K67) (UniProt Q9H910) | 4.42 (inactive) |
| SHMT2 (lysine site: K103) (UniProt P34897) | 4.3 (inactive) |
| JPT2 (lysine site: K90) (UniProt Q9H910) | 5.53 (inactive) |
| MYH9 (lysine site: K1181) (UniProt P35579) | 3.53 (inactive) |
| RDX (lysine site: K363) (UniProt P35241) | 1.44 (active) |
| COL5A1 (lysine site: K57) (UniProt P20908) | 1.11 (active) |
| SPTAN1 (lysine site: K39) (UniProt Q13813) | 2.65 (inactive) |
| SUB1 (lysine site: K97) (UniProt P53999) | 6.03 (inactive) |
| PEBP1 (lysine site: K187) (UniProt P30086) | 2.64 (inactive) |
| FLOT2 (lysine site: K132) (UniProt Q14254) | 2.82 (inactive) |
| HSPA9 (lysine site: K206) (UniProt P38646) | 2.48 (inactive) |
| TGFBR3 (lysine site: K672) (UniProt Q03167) | 0.83 (active) |
| SLC12A7 (lysine site: K393) (UniProt Q9Y666) | 3.46 (inactive) |
| CHCHD3 (lysine site: K89) (UniProt Q9NX63) | 0.99 (active) |

| Target | lysine labeling ratio R10:1 |
| --- | --- |
| THBS1 (lysine site: K430) (UniProt P07996) | 3.67 (inactive) |
| FZD6 (lysine site: K149) (UniProt O60353) | 0.883 (active) |
| UniProt P06576 (lysine site: K264) | 4.08 (inactive) |
| ITGA6 (lysine site: K144) (UniProt P23229) | 4.01 (inactive) |
| FN1 (lysine site: K2027) (UniProt P02751) | 13 (inactive) |
| SLC39A6 (lysine site: K156) (UniProt Q13433) | 3.23 (inactive) |
| ANXA3 (lysine site: K263) (UniProt P12429) | 1.92 (active) |
| PRDX2 (lysine site: K196) (UniProt P32119) | 2.99 (inactive) |
| NUCB2 (lysine site: K84) (UniProt P80303) | 1.63 (active) |
| UniProt P16144 (lysine site: K388) | 0.94 (active) |
| FAT4 (lysine site: K2570) (UniProt Q6V0I7) | 3.02 (inactive) |
| HSPA5 (lysine site: K213) (UniProt P11021) | 5.61 (inactive) |
| PLOD2 (lysine site: K593) (UniProt O00469) | 1.21 (active) |
| UniProt P62873 (lysine site: K15) | 3.12 (inactive) |
| RPS3A (lysine site: K63) (UniProt P61247) | 1.79 (active) |
| SPTAN1 (lysine site: K2205) (UniProt Q13813) | 6.67 (inactive) |
| PPA1 (lysine site: K176) (UniProt Q15181) | 1.88 (active) |
| ITGA1 (lysine site: K563) (UniProt P56199) | 5.65 (inactive) |
| TUBA1A (lysine site: K338) (UniProt Q71U36) | 2 (active) |
| CHST14 (lysine site: K226) (UniProt Q8NCH0) | 1.36 (active) |

Source: the supplement of paper PMC11001985
